This is a sample that favours compounds with a hit; in the whole collection about 10% have one here.
GPT2 inhibitor – blocks human glutamate pyruvate transaminase 2; Q8TD30; Recombinant GPT2, coupled pyruvate oxidase/HRP Amplex Red fluorescence; Potency, µM (top dose mostly 57.7 µM), for the others: top-dose activity change, negative = inhibition, hits mostly inhibitors; hit rate 0.25% among 100,000; AID 1671188; note: potency is the fitted concentration of half-maximal effect; % is set by controls: 0 for no effect and ±100 for the full control effect; nearly all actives have a fitted effect of over 60% in size
Target sequence (Q8TD30 whole entry, looked up): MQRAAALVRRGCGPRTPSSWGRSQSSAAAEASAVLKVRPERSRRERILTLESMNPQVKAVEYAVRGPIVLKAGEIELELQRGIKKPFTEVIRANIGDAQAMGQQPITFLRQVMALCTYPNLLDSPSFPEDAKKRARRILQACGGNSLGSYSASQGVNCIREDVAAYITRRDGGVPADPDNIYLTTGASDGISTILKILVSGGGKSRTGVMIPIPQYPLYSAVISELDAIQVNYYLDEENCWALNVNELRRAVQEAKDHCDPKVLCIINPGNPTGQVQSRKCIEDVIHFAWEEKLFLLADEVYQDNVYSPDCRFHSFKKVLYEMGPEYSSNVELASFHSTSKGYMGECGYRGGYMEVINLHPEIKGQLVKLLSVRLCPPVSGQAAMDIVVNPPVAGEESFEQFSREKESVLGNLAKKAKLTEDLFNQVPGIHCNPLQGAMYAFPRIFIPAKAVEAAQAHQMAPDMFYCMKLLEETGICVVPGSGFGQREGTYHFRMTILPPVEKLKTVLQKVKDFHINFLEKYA
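GPT2 10ng/uL, a-KG 250uM, L-Ala 2mM, HEPES pH7.5 + 0.0001% Tween; 30 min RT. Then Amplex mix (PO/HRP/ThPP), 30 min RT dark, fluorescence. AOA 50uM used as positive control.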
NIH3T3 tox – NIH 3T3 cell cytotoxicity | NIH 3T3 viability, CellTiter-Glo ATP luminescence, 48-72 h | hit rate 4.3% among 94,000 | Potency, µM (top dose mostly 96.7 µM), for the others: at the top dose activity change, negative = cytotoxicity, most hits filed as inhibitors; note: potency is the fitted concentration of half-maximal effect; % is set by controls: 0 for no effect and ±100 for the full control effect; nearly all actives have a fitted effect of over 55% in size
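Luminescent ATP readout (CellTiter-Glo, 10 min RT) after 48 or 72 hr compound exposure of NIH 3T3 cells seeded at 400 cells/well in 1536-well format; quantitative HTS.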
hNpr1 antagonist – blocks ANP-stimulated signaling of human Npr1 receptor | hit rate 1.6% among 76,000 | Potency, µM (titrated, usually from 46.3 µM), without a hit: top-dose activity change, negative = inhibition, usual class: inhibitors | HEK293 hNpr1 GloSensor cGMP, ANP-stimulated luminescence | P16066 | AID 1347048; calls by dose curve; note: potency is the fitted concentration of half-maximal effect; % is set by controls: 0 for no effect and ±100 for the full control effect; nearly all actives have a fitted effect of over 60% in size
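HEK293 cells stably expressing human Npr1 and cGMP GloSensor pGS-40F, loaded 2 h with 2% GloSensor reagent, given compound 30 min at room temperature. Luminescence read before and 20 min after 0.1 nM hNppA.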
HEK cytotox – kills HEK 293 cells; HEK 293 viability, ATP luminescence (CellTiter-Glo), 48-72 h; Potency, µM (doses to about 115 µM), for the others: at the top dose activity change, negative = cytotoxicity, usual class: inhibitors; hit rate 6.6% among 94,000; note: potency is the fitted concentration of half-maximal effect; % is set by controls: 0 for no effect and ±100 for the full control effect; nearly all actives have a fitted effect of over 60% in size
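Cells seeded first (HEK 293, 250 cells/well), then compound added by pintool. Incubation ran 48 or 72 hr at 37 degree Celsius. CellTiter-Glo was added and luminescence imaged after 10 min at room temperature.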
Luciferase inh – Photinus pyralis luciferase inhibition. P08659. purified P. pyralis luciferase, luminescence, biochemical. Potency, µM (series often up to 115 µM), hits mostly inhibitors. hit rate 2.5% among 76,000. AID 1347043; note: potency is the fitted concentration of half-maximal effect; % is set by controls: 0 for no effect and ±100 for the full control effect; nearly all actives have a fitted effect of over 65% in size
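Biochemical qHTS: compound (6-point titration) added to 10uM D-luciferin plus 10uM ATP in Tris acetate pH 7.5 buffer with Mg, Tween-20 and BSA, then purified enzyme at 10nM; light output imaged.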
Npr1 antag conf – confirmation of human Npr1 natriuretic peptide receptor antagonists | shares compounds with hNpr1 antagonist | HEK293 hNpr1 cGMP GloSensor luminescence, ANP-stimulated | Potency, µM (titrated, usually from 57.6 µM), for the others: at the highest dose activity change, negative = inhibition, most hits filed as inhibitors | hit rate 76% among 1,400; calls by dose curve; note: potency is the fitted concentration of half-maximal effect; nearly all actives have a fitted effect of over 70% in size
NPR2 antag – antagonizes human Npr2, subtype selectivity check | shares compounds with hNpr1 antagonist | HEK293 hNpr2 GloSensor cGMP luminescence, CNP-stimulated | Potency, µM (titrated, usually from 57.6 µM), for inactives: at the top dose activity change, negative = inhibition, hits mostly inhibitors | hit rate 67% among 1,400; calls by dose curve; note: potency is the fitted concentration of half-maximal effect; nearly all actives have a fitted effect of over 70% in size
FLuc counter – inhibits firefly luciferase, false Npr1 antagonist flag; AID 1347047; purified FLuc enzyme, luminescence, Km substrate; hit rate 0.7% among 1,400; Potency, µM (series often up to 57.6 µM), for the others: top-dose activity change, negative = inhibition, usual class: inhibitors; shares compounds with hNpr1 antagonist; note: potency is the fitted concentration of half-maximal effect; 0% is about no effect
GloSensor cGMP – reduces cGMP signal in GloSensor control cells. HEK293 GloSensor cGMP, SNP-stimulated, luminescence. Potency, µM (top dose mostly 57.6 µM), for inactives: at the top dose activity change, negative = inhibition, hits mostly inhibitors. shares compounds with hNpr1 antagonist. hit rate 69% among 1,400; calls by dose curve; note: potency is the fitted concentration of half-maximal effect; % is set by controls: 0 for no effect and ±100 for the full control effect; nearly all actives have a fitted effect of over 70% in size
GPT2 conf – confirmation of human GPT2 inhibitors | shares compounds with GPT2 inhibitor | GPT2 enzyme, coupled Amplex Red pyruvate fluorescence | Potency, µM, hits mostly inhibitors | hit rate 90% among 95
* marks the source's active call; other numbers are inactive results; i = inactive; ? = inconclusive; . = not tested or not shown; [ ] = remark or other dose. Unless noted, calls come from the whole dose curve; as a rule, active = well fitted curve in the direction sought with a large enough effect; inconclusive = small, poorly fitted or top-dose-only effect, or another doubt; inactive = no such curve, though single readings can be large; an effect the other way counts as inactive or inconclusive.

SMILES | GPT2 inhibitor | NIH3T3 tox | hNpr1 antagonist | HEK cytotox | Luciferase inh | Npr1 antag conf | NPR2 antag | FLuc counter | GloSensor cGMP | others
CNC(=O)c1cc(C)nc2onc(C3CCCN3C(=O)COC)c12 (configuration not stated) | . | 4.8%[138 µM] | . | -2.8%[172 µM] | . | . | . | . | .
Cc1nn(Cc2ccccc2)c(C)c1[C@@H]1C=C[C@@H](NC(=O)CC2(CC(=O)O)CCCC2)C1 | -1.8% | ? | 1.4% | -22.4% | i | . | . | . | .
c1ccc(CN2CCNc3cc(Nc4ccc(N5CCOCC5)cc4)ncc3C2)cc1 | ? | ? | -11.2%[70.6 µM] | 89.1µM* | i | . | . | . | . | GPT2 conf=4.44*
COc1ccccc1N1CCN([C@@H]2[C@H](O)[C@H](CO)O[C@@H]2CN(Cc2ccc(F)cc2)Cc2ccc(F)cc2)CC1 | 1.6% | 31.6µM* | ? | 28.2µM* | i | ? | 13.7µM* | 0.2% | -23.7%
O=C(c1cnccn1)N1CCC2(CC1)CCC(O)(CN1CCc3ccccc31)CC2 | ? | ? | . | ? | . | . | . | . | . | GPT2 conf=1.09*
COc1ccc(CNC(=O)N2CCOc3ccc(N(C)C)cc3C2)cc1 | 1.78µM* | -29.5% | . | ? | . | . | . | . | . | GPT2 conf=0.863*
Cc1csc(NC(=O)[C@@H]2CCC[C@@H](NC(=O)c3ccccc3)CN(C)C(=O)C2)n1 | -0.6%[88.5 µM] | -21.9%[174 µM] | -18.1%[70.6 µM] | -20.2%[172 µM] | i | . | . | . | .
CC[C@@]1(C(=O)O)C[C@H](C(=O)NCc2ccncc2)[C@H](c2ccc(OC)cc2)N1C | ? | -29.7% | 1.9% | -14.6% | i | . | . | . | .
Cn1ccc2c(C(=O)NCc3cccnc3)nc(-c3cccc4cc[nH]c34)cc21 | ? | ? | ? | ? | i | ? | ? | -3.0%[86.2 µM] | -20.0%[86.2 µM]
O=C(c1ccc(F)cc1)N1CCC(C(=O)N2CCC(c3nc4ccncc4[nH]3)C2)CC1 (configuration not stated) | -1.6% | i | . | 2.9% | . | . | . | . | .
CSc1ccc(NC(=O)C2CCN(C(=O)c3ncn4c3COC(c3ccc(F)cc3)C4)CC2)cc1 (configuration not stated) | i | -2.5% | -26.9% | ? | ? | . | . | . | .
COc1ccc(OC)c(CN2CCNc3cnc(Nc4cccnc4)cc3C2)c1 | ? | ? | -14.4%[70.6 µM] | ? | i | . | . | . | . | GPT2 conf=5.59*
Cc1ccc(NC(=O)N[C@H]2C[C@@H](c3nc(-c4ccc(F)cc4)no3)N(C)C2)cc1 | 1.0%[88.5 µM] | ? | -17.4%[70.6 µM] | -25.5%[172 µM] | ? | . | . | . | .
Cc1ccc2nc(C3CCN(Cc4cccc(-c5cccnc5)c4)CC3)[nH]c(=O)c2c1 | -2.8% | -33.2% | -12.0% | ? | i | . | . | . | .
CC(C)Oc1cccc(-c2nnc(CCC(=O)NCCOc3ccccc3)c(=O)[nH]2)c1 | -8.1% | 0.1% | 2.2% | -8.9% | i | . | . | . | .
COc1ccc(N2CC(C)(NC(C)=O)C2)cc1 | . | . | . | . | . | . | . | . | . | GPT2 conf=3.52*
COC(=O)c1ccc2nc(CO[C@H]3CN(Cc4ccccc4C)C[C@H]3F)[nH]c2c1 | ? | ? | -0.6%[70.6 µM] | ? | ? | . | . | . | .
Fc1ccc(C2Cn3cnc(-c4nc(-c5cccs5)no4)c3CO2)cc1 (configuration not stated) | -5.7% | -13.3% | -11.0% | -25.4% | i | . | . | . | .
O=C(Nc1ccc(F)cc1)c1ccc2c(c1)OCCN(c1ccccc1)C2 | ? | ? | 31.6µM* | 56.2µM* | i | 39.6µM* | 39.6µM* | -13.9%[86.2 µM] | 39.6µM*

Source: PubChem BioAssay (National Center for Advancing Translational Sciences (NCATS))
